Results published in PubChem BioAssay (EPA / NIEHS).
Results filed as inconclusive are left out. Active and inactive are the calls of the source. The calls were made as follows: active = hit-call score of the fitted dose curve at least 0.9, where 1 is the maximum; inconclusive = response in the unintended direction; inactive = score below 0.9.

Tests used:
[1] = ACEA_AR_agonist_AUC_viability: ACEA Biosciences xCELLigence Real-Time Cell Analysis on Androgen Receptor Agonism for Viability (AID 2283775);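 as to AC50: viability read 80 hours after compound addition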
Method in brief: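 Real-time impedance tracking of 22Rv1 growth, readings every 5 min for 5 h then hourly; area-under-curve viability endpoint at 80 hours, relative to DMSO. Compounds at eight concentrations, 1:4 steps, top 100 uM, n = 2.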

[2] = ACEA_AR_antagonist_AUC_viability: ACEA Biosciences xCELLigence Real-Time Cell Analysis on Androgen Receptor Antagonism for Viability (AID 2283776);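 also: 22Rv1 human prostate cancer cells growing on impedance electrode plates; hits lower the growth signal relative to DMSO meaning cytotoxicity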
Method in brief: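 Impedance read-out (RT-CES): area under growth curve at 80 h post-dose, loss of signal scored vs DMSO baseline. 22Rv1 cells; 8-pt 1:4 series, top 100 uM final, ≤0.5% DMSO; biological duplicate.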

[3] = test system: frog Androgen Receptor (AR), gene 399456; assay: ATG_frAR_XSP1: Attagene TRANS-FACTORIAL Multi-Species (XSP1) HepG2 Assay for frog Androgen Receptor (AR) (AID 2283770)
[4] = test system: zebrafish Androgen Receptor (AR), gene 100005148; assay: ATG_zfAR_XSP1: Attagene TRANS-FACTORIAL Multi-Species (XSP1) HepG2 Assay for zebrafish Androgen Receptor (AR) (AID 2283771)
Protocol: ATG_XSP1_multi-species_TRANS is a cell-based, multiplexed assay created by modifying the existing Attagene TRANS-FACTORIAL system to include a panel of nuclear receptors from some or all the following species: human (Homo sapiens), mouse (Mus musculus), frog (Xenopus laevis), zebrafish (Danio rerio), chicken (Gallus gallus), and turtle (Chrysemys picta). The ECOTOX-FACTORIAL format uses HepG2, a human liver cell line, with measurements taken at 24 hours after chemical dosing in a 24-well plate. Xsp1 included 3 nM 6-alpha-fluorotestosterone to partially stimulate the androgen receptor.ATG_zfAR_XSP1 is one of 29 assay components measured or calculated from the ATG_XSP1_multi-species_TRANS assay. It is designed to make measurements of mRNA induction, a form of inducible reporter, as detected with fluorescence intensity signals by Reverse transcription polymerase chain reaction (RT-PCR) and Capillary electrophoresis technology.The assay endpoint ATG_zfAR_XSP1 was analyzed in the positive analysis fitting direction relative to DMSO as the negative control and baseline of activity. […] Furthermore, this assay endpoint can be referred to as a primary readout, because this assay has produced multiple assay endpoints where this one serves a reporter gene function. […]

[5] = test system: zebrafish Estrogen Receptor (ESR2B), gene 317733; assay: ATG_zfER2b_XSP1: Attagene TRANS-FACTORIAL Multi-Species (XSP1) HepG2 Assay for zebrafish Estrogen Receptor (ESR2B) (AID 2283773)
Method in brief: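 HepG2 cells transiently transfected with multiple GAL4-UAS reporter units expressing chimeric zebrafish ER2b-Gal4; 24 h chemical exposure with 3 nM 6-alpha-fluorotestosterone present. Reporter mRNA measured by RT-PCR and capillary electrophoresis; gain of signal fitted versus DMSO.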

[6] = test system: frog Estrogen Receptor (ESR2), gene 100174814; assay: ATG_frER2_XSP1: Attagene TRANS-FACTORIAL Multi-Species (XSP1) HepG2 Assay for frog Estrogen Receptor (ESR2) (AID 2283774)
Method in brief: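 HepG2 cells transiently transfected with GAL4-UAS multiplexed reporter units expressing chimeric NR-Gal4 proteins; reporter mRNA measured 24 h after dosing by RT-PCR, FAM labeling, HpaI digestion and capillary electrophoresis. Gain-of-signal relative to DMSO; 3 nM 6-alpha-fluorotestosterone present.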

[7] = test system: frog Estrogen Receptor (ESR1), gene 398734; assay: ATG_frER1_XSP1: Attagene TRANS-FACTORIAL Multi-Species (XSP1) HepG2 Assay for frog Estrogen Receptor (ESR1) (AID 2283777)
Method in brief: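 Read-out: fluorescent reporter mRNA via RT-PCR, HpaI digestion and capillary electrophoresis, after 24 h chemical exposure of transiently transfected human HepG2 cells expressing exogenous NR-Gal4 chimeras. DMSO served as baseline for positive-direction fitting.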

[8] = test system: zebrafish Estrogen Receptor (ESR2A), gene 317734; assay: ATG_zfER2a_XSP1: Attagene TRANS-FACTORIAL Multi-Species (XSP1) HepG2 Assay for zebrafish Estrogen Receptor (ESR2A) (AID 2283778)
Method in brief: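 HepG2 cells transiently transfected with multiplexed GAL4-UAS reporter units and chimeric NR-GAL4 receptors; 24 h compound exposure with 3 nM 6-alpha-fluorotestosterone present. Reporter mRNA quantified by RT-PCR and capillary electrophoresis, gain-of-signal fitted relative to DMSO.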

[9] = target: chicken Estrogen Receptor (ESR1), ESR1 (gene 396099) (UniProt P06212); assay: ATG_chERa_XSP1: Attagene TRANS-FACTORIAL Multi-Species (XSP1) HepG2 Assay for chicken Estrogen Receptor (ESR1) (AID 2283779)
Method in brief: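 HepG2 cells transiently transfected with multiplexed GAL4-UAS reporter units expressing chimeric NR-Gal4 proteins; 3 nM 6-alpha-fluorotestosterone present. Reporter mRNA measured 24 h after dosing by RT-PCR, FAM labelling, HpaI digest and capillary electrophoresis; gain of signal versus DMSO.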

Chain of chicken Estrogen Receptor (ESR1), ESR1 (gene 396099) (P06212 whole entry, looked up, the tested form may be a part): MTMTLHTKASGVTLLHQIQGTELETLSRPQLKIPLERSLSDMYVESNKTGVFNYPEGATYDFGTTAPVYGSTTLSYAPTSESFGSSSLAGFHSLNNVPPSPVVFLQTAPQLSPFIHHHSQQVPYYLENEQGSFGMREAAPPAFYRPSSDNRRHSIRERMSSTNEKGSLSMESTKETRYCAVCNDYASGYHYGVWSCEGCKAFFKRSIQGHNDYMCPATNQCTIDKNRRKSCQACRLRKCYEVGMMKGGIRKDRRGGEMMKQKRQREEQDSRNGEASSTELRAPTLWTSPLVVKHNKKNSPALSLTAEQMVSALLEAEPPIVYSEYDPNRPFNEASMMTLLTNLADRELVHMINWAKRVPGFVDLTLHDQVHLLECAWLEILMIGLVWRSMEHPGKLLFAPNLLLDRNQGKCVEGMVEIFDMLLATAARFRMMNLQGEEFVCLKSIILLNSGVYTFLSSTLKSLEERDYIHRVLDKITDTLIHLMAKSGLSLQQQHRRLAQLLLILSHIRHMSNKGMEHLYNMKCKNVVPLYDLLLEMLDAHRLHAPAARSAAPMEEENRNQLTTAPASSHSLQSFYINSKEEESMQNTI

What does the source list for `CN1C(=O)CC[C@H]1c1cccnc1`?
outcome [1]: inactive; outcome [2]: inactive

For `CCCCCCCCOc1ccc(C(=O)c2ccccc2)c(O)c1`, which AC50 [1] is on record?
The AC50 was 68.2 µM (active).

And the AC50 [2]?
The AC50 was 13.7 µM (active).

Which results are given for `Cc1cc(F)ccc1-c1cc(N2CC[C@@H](O)[C@H]2CO)ncc1N(C)C(=O)C(C)(C)c1cc(C(F)(F)F)cc(C(F)(F)F)c1`?
AC50 [1]: 8.51 µM (active); AC50 [2]: 10.1 µM (active)

Which AC50 [1] does the source give for `O=C(OCCCCCCOC(=O)c1ccccc1)c1ccccc1` here?
Its AC50 is 74 µM (active).

And the AC50 [2]?
Its AC50 is 71.5 µM (active).

Which outcome [1] does the source give for `O=c1ccc2ccccc2o1` here?
Its outcome is “inactive”.

And the outcome [2]?
The outcome was “inactive”.

For `CC[C@@H]1C[C@H](N(Cc2cc(C(F)(F)F)cc(C(F)(F)F)c2)C(C)=O)c2cc(C(F)(F)F)ccc2N1C(=O)OC(C)C`, which outcome [1] is on record?
Its outcome is “inactive”.

And the outcome [2]?
The outcome was “inactive”.

Which results are given for `CC(C)(c1cc(Br)c(O)c(Br)c1)c1cc(Br)c(O)c(Br)c1`?
outcome [3]: inactive; outcome [4]: inactive; outcome [5]: inactive; AC50 [6]: 11.8 µM (active); AC50 [1]: 25 µM (active); AC50 [2]: 24.3 µM (active); outcome [7]: inactive; outcome [8]: inactive; outcome [9]: inactive

Which results are given for `O=C1CCC(C2CCCCC2)CC1`?
AC50 [1]: 50 µM (active); AC50 [2]: 74.1 µM (active)

Which outcome [1] does the source give for `Cc1ccc(C(C)C)cc1` here?
Its outcome is “inactive”.

What about the outcome [2] of the same compound?
Its outcome is “inactive”.

With `O=C1c2ccccc2C(=O)N1CCc1noc(-c2ccc(CN3CCCCCC3)s2)n1` as the compound, how does the AC50 [1] read?
The AC50 was 13.2 µM (active).

What about the AC50 [2] of the same compound?
Its AC50 is 6.41 µM (active).

For `CC[C@H](NC(=O)c1cc(F)ccc1NS(=O)(=O)c1cccc2cccnc12)c1ccccc1`, which AC50 [1] is on record?
The AC50 was 57.2 µM (active).

For `CC(C)(C)c1csc(-c2cc3cc(OCc4ccccc4CC(=O)O)ccc3o2)n1`, which AC50 [1] is on record?
Its AC50 is 21.1 µM (active).

What about the AC50 [2] of the same compound?
The AC50 was 23.7 µM (active).

For `CCCCCCCCCCCO`, which AC50 [1] is on record?
Its AC50 is 90.2 µM (active).

And the AC50 [2]?
The AC50 was 85 µM (active).

For `CCCCOC(=O)c1ccc(O)cc1`, which AC50 [1] is on record?
The AC50 was 69.5 µM (active).

What about the AC50 [2] of the same compound?
The AC50 was 56.7 µM (active).

What does the source list for `CCCCCCCCCCCCO`?
outcome [1]: inactive; outcome [2]: inactive

With `O=C(O)Cn1c(=O)n(Cc2ccc(Br)cc2F)c(=O)c2ccc(Cl)cc21` as the compound, how does the outcome [1] read?
Its outcome is “inactive”.

What about the outcome [2] of the same compound?
Its outcome is “inactive”.

Which outcome [1] does the source give for `Cc1ncc(CO)c(CO)c1O` here?
Its outcome is “inactive”.

What about the outcome [2] of the same compound?
The outcome was “inactive”.

With `O=CCCCC=O` as the compound, how does the AC50 [1] read?
The AC50 was 35.2 µM (active).

And the AC50 [2]?
Its AC50 is 23.3 µM (active).

For `CN(C)C(=O)C1(N2CCCCC2)CCN(CC[C@@]2(c3ccc(Cl)c(Cl)c3)CN(C(=O)c3ccccc3)CCO2)CC1`, which AC50 [1] is on record?
The AC50 was 10.5 µM (active).

What about the AC50 [2] of the same compound?
The AC50 was 11.5 µM (active).

What does the source list for `CC(C)(C)c1cc(/C=C2\SC(N)=NC2=O)cc(C(C)(C)C)c1O`?
AC50 [1]: 13.5 µM (active); AC50 [2]: 15.2 µM (active)

Which AC50 [1] does the source give for `CC(=O)N1CCN(c2ccc(OC[C@H]3CO[C@](Cn4ccnc4)(c4ccc(Cl)cc4Cl)O3)cc2)CC1` here?
The AC50 was 29.2 µM (active).

What about the AC50 [2] of the same compound?
The AC50 was 32.4 µM (active).
